Results reported in PubChem BioAssay.
Potency and affinity values are given separately. Inconclusive results are not listed. Calls of active or inactive are those of the source. Unless noted, the rule behind the calls is not given here.

How the values were obtained:
[1] = inhibitors of PAX8-driven TPO luciferase reporter, dose response, RMG-I cells, cherry-pick (AID 687027;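 active = every replicate test run called active, with the signal dropping as expected and potency within twice the top valid dose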)
[2] = cytotoxicity in PAX8-dependent RMG-1 cells, dose response, cell-based, cherry-pick (AID 687029;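 active = signal drop whose fitted half-maximal concentration is at most twice the top valid dose, in every test run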;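 note: cells exposed to compound for 96 hours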)
[3] = cytotoxicity in IOSE-T80 ovarian epithelial cells, dose response, selectivity assay for PAX8 inhibitor project, cell-based, cherry-pick (AID 687032;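 active = fitted half-maximal concentration for viability loss no higher than twice the top valid dose, in every repeat run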;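 note: cells exposed to compound for 96 h before reading; 0% = neutral control wells and -100% = 2 µM mitoxantrone kill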)
[4] = inhibitors of CMV-promoter luciferase reporter, dose response, counter-screen for Pax8 inhibitor project, cell-based, HEK293, luminescence, dry powder (AID 743020;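 active = signal-lowering compounds whose fitted half-maximal concentration is at or below twice the top tested dose in every run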;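 note: HEK293 cells stably expressing the CMV luciferase reporter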)
[5] = non-specific cell cytotoxicity, dose response, cytotoxicity control for PAX8 inhibitor project, plate reader, dry powder samples (AID 743021)
[6] = IGROV1 ovarian cancer cell cytotoxicity, dose response, PAX8 inhibitor project, plate reader, dry powder samples (AID 743043);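 note: more negative means fewer viable cells or more cytotoxicity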
[7] = NIH:OVCAR-3 ovarian cancer cell cytotoxicity, dose response, PAX8 inhibitor project, plate reader, dry powder samples (AID 743044); conditions: max activity: at 35 µM, stronger effect = lower value unless noted
[8] = IOSE-T80 ovarian epithelial cell cytotoxicity, dose response, cytotoxicity control for PAX8 inhibitor project, plate reader, dry powder samples (AID 743045);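 note: 0% = neutral control median and -100% = positive control median; more negative values mean more cell killing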
[9] = cytotoxicity in OVCAR8 ovarian cancer cells, dose response, PAX8 project, cell-based, plate reader, dry powder samples (AID 743197)
[10] = A2780 ovarian cancer cell cytotoxicity, dose response, cytotoxicity control, plate reader, dry powder samples (AID 743046);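 note: 0% = neutral control wells and -100% = cytotoxic reference compound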

Measured: max activity

c1ccc(COc2ccc(OCCN3CCCCC3)cc2)cc1
inactive: [1] | [2] | [3] | [4] | [5]

COc1ccc(-c2cn(CC[C@@H]3CC[C@H](NC(=O)Cc4ccccn4)[C@H](CO)O3)nn2)cc1
inactive: [1] | [2] | [3] | [4] | [5] | [6] | [7] 27.6% [at 1 µM, stronger effect = lower value] | [8] | [9]

CC=Cc1ccc2n(c1=O)C[C@H]1[C@H](CO)[C@@H](C(=O)NC3CCC3)N(CC)[C@@H]21 (mixture of isomers)
inactive: [1] | [2] | [3] | [4] | [5] | [6] | [7] 9.45% | [8] | [10] | [9]

CCOc1ccc(C(=O)Nc2ccc(Cc3ccncc3)cc2)cc1Br
inactive: [1] | [2] | [3] | [4] | [5]

C[C@@H]1CN([C@@H](C)CO)C(=O)c2cc(NS(=O)(=O)c3ccc(Cl)cc3)ccc2O[C@@H](C)CCCCO[C@H]1CN(C)C
inactive: [1] | [2] | [3] | [4] | [5] | [6] | [7] -14.3% | [8] | [10] | [9]

O=C(C[C@H]1C[C@@H]2c3cc(NC(=O)C4CCOCC4)ccc3O[C@@H]2[C@@H](CO)O1)NCc1ccc(Oc2ccccc2)cc1
inactive: [1] | [2] | [3] | [4] | [6] | [7] -14.4% [at 4.2 µM, stronger effect = lower value] | [8] | [10] | [9]

O=C(Nc1ccc(C(F)(F)F)cc1)Nc1ccc2c(c1)[C@@H]1C[C@@H](CC(=O)N3CCc4ccccc4C3)O[C@H](CO)[C@@H]1O2
inactive: [1] | [2] | [3] | [4] | [5] | [6] | [7] 19.1% [at 2.1 µM, stronger effect = lower value] | [8] | [10] | [9]

COc1ccc(-c2cn(CC[C@H]3CC[C@@H](NC(=O)Cc4ccccn4)[C@H](CO)O3)nn2)cc1
inactive: [1] | [2] | [3] | [4] | [5] | [6] | [7] 35.1% [at 2.1 µM, stronger effect = lower value] | [8] | [9]

CN(C)C(=O)c1cccc(-c2ccccc2[C@@H]2[C@@H](C#N)N(C(=O)C3CC3)[C@H]2CO)c1
inactive: [1] | [2] | [3] | [4] | [5] | [6] | [7] 12.7% [at 0.26 µM, stronger effect = lower value] | [8] | [10] | [9]

COc1cccc(-c2ccc(C3[C@@H]4CN(Cc5cccc(F)c5)C[C@H]3N4)cc2)c1 (stereo not given in full)
inactive: [1] | [2] | [3] | [4] | [5] | [10] | [9]

C[C@H](O)C#Cc1ccc2c(c1)O[C@@H](CN(C)Cc1ccc(-c3ccccc3)cc1)[C@H](C)CN([C@@H](C)CO)S2(=O)=O
inactive: [1] | [2] | [3] | [4] | [5] | [6] | [7] -13.7% | [8] | [9]

Cc1ccc(-c2ccc([C@@H]3[C@@H]4CN(Cc5ccccc5F)C[C@H]3N4)cc2)cc1
inactive: [1] | [2] | [3] | [4] | [7] -28% | [8] | [9]

COc1ccc2c3c([nH]c2c1)[C@@H](CO)N(C(=O)C1CC1)CC31CN(Cc2nccs2)C1
inactive: [1] | [2] | [3] | [4] | [5] | [6] | [7] 23.4% [at 4.2 µM, stronger effect = lower value] | [8] | [10] | [9]

COc1ccc(NC(=O)N2CCCCN3[C@@H](CO)[C@@H](c4ccc(C5=CCCC5)cc4)[C@@H]3C2)cc1
inactive: [1] | [2] | [3] | [4] | [5] | [6] | [8]

Fc1cccc(CN2C[C@@H]3N[C@H](C2)C3c2ccc(-c3ccccc3)cc2)c1 (stereo not given in full)
inactive: [1] | [2] | [3] | [4] | [5] | [8]

O=C(C[C@H]1C[C@H]2c3cc(NS(=O)(=O)c4ccc(F)cc4)ccc3O[C@H]2[C@H](CO)O1)NCc1ccc(-c2ccccc2)cc1
inactive: [1] | [2] | [3] | [4] | [5] | [6] | [7] 10.6% [at 1 µM, stronger effect = lower value] | [8] | [10] | [9]

C[C@H]1CCCCO[C@H](CN(C)Cc2ccccc2)[C@@H](C)CN([C@@H](C)CO)C(=O)c2cc(NC(=O)Nc3ccc(C(F)(F)F)cc3)ccc2O1
inactive: [1] | [2] | [3] | [4] | [5] | [8] | [10]

C[C@@H]1CCCCO[C@H](CN(C)C)[C@H](C)CN([C@@H](C)CO)C(=O)c2cc(NS(=O)(=O)c3ccc(Cl)cc3)ccc2O1
inactive: [1] | [2] | [3] | [4] | [6] | [7] 34.9% [at 0.26 µM, stronger effect = lower value] | [8] | [10] | [9]

C[C@@H]1CN([C@@H](C)CO)C(=O)c2cc(NC(=O)Nc3ccccc3)ccc2O[C@@H](C)CCCCO[C@H]1CN(C)Cc1ccc(Cl)c(Cl)c1
inactive: [1] | [2] | [3] | [4] | [5] | [6] | [7] -10.5% [at 8 µM, stronger effect = lower value] | [8] | [9]

COc1ccc(-c2ccc3c(c2)[C@H]2[C@H](CCN2C(=O)Cc2cccnc2)[C@H](CO)N3C)cc1
inactive: [1] | [2] | [3] | [4] | [5] | [6] | [7] 35.5% [at 0.26 µM, stronger effect = lower value] | [8] | [10]

CO[C@@H]1CN(C)C(=O)c2cc(NC(=O)c3ccccc3F)ccc2OC[C@@H](C)N(CC2CC2)C[C@@H]1C
inactive: [1] | [2] | [3] | [4] | [5] | [6] | [7] 9.58% [at 0.5 µM, stronger effect = lower value] | [8] | [10] | [9]

O=C1/C(=C\c2ccco2)SC(=S)N1c1ccc(O)cc1
inactive: [1] | [2] | [3] | [4] | [5]

C[C@H](O)C#Cc1ccc([C@@H]2[C@@H](CO)N3CCCCN(S(=O)(=O)c4ccccc4)C[C@H]23)cc1
inactive: [1] | [2] | [3] | [4] | [5] | [6] | [7] 11.5% [at 0.26 µM, stronger effect = lower value] | [8] | [10] | [9]

C[C@H]1CN([C@@H](C)CO)C(=O)c2cccc(NC(=O)Nc3cccc4ccccc34)c2O[C@H]1CN(C)CC1CC1
inactive: [1] | [2] | [3] | [4] | [5] | [6] | [7] -29.9% | [8] | [10] | [9]

O=C(Cc1ccccn1)N[C@@H]1CC[C@@H](CCn2cc(-c3ccccc3)nn2)O[C@H]1CO
inactive: [1] | [2] | [3] | [4] | [5] | [6] | [7] 6.29% | [8] | [10] | [9]

C[C@H]1CN([C@@H](C)CO)C(=O)c2cccc(NC(=O)Nc3ccc(C(F)(F)F)cc3)c2O[C@H]1CN(C)C(=O)NC1CCCCC1
inactive: [1] | [2] | [3] | [4] | [5] | [6] | [7] -14.7% [at 8 µM, stronger effect = lower value] | [8]

COc1ccccc1NC(=O)N1CCCCN2[C@H](CO)[C@H](c3ccc(-c4ccc(C)cc4)cc3)[C@H]2C1
inactive: [1] | [2] | [3] | [4] | [5] | [6] | [7] 15.5% [at 1 µM, stronger effect = lower value] | [8] | [10] | [9]

CN1[C@@H]2Cn3c(ccc(-c4ccccc4)c3=O)[C@H]1[C@@H](C(=O)NC1CCCCC1)[C@@H]2CO
inactive: [1] | [2] | [3] | [4] | [5] | [6] | [7] -24.4% | [8] | [10] | [9]
